These results are taken from the supplement of paper PMC4380459.

SMILES strings stand for the structures.

For the assay, the system named is tubulin (bovine brain). The assay can be described thus: tubulin polymerization end-point dOD, fold change relative to DMSO vehicle; higher = more polymerization (stabilization). Particulars: 50 µM; 60 min; 37 °C. In outline:
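Cytoskeleton HTS-Tubulin polymerization kit: bovine brain tubulin (4 mg/ml in G-PEM buffer with PIPES pH 6.9, MgCl2, EGTA and GTP) was assembled on ice with compound at a final 50 μM in 0.5% DMSO in 384-well plates. Plates were warmed to 37°C in a Tecan reader and read at 340 nm every minute for 1 hour. The value is end-point change in optical density as percent fold change versus DMSO vehicle, with runs scaled by means and standard deviations of DMSO and reference-control wells.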
`COc1ccc2cc(CN(CC3CCCO3)C(=O)Nc3ccc(Cl)cc3)c(=O)[nH]c2c1` (centres undefined): the “tubulin polymerization end-point dOD” value was -0.367%.
As for `Oc1ccccc1-c1nc2cnccn2c1NCc1ccc2c(c1)OCO2`, the “tubulin polymerization end-point dOD” value was -6.54%.
As for `COc1ccccc1-n1c(SCC(=O)Nc2nccs2)nnc1-c1cccnc1`, the “tubulin polymerization end-point dOD” value came out at 5.05%.
The figure for `COc1ccccc1NC(=S)N(Cc1ccccc1)Cc1cc2ccc(C)cc2[nH]c1=O` is 272%; for `Cc1ccc2cc(C)c3nn(CCNC(=O)c4ccncc4)c(=O)n3c2c1` it is -34.2%.
In the case of `Nc1cccc2c1C(=O)c1cccc(NC(=O)c3ccccc3)c1C2=O`, the “tubulin polymerization end-point dOD” value is 24.7%.
For `O=C(Nc1ccc2c(c1)OCCO2)C(=O)Nc1cccc2cccnc12`, the “tubulin polymerization end-point dOD” value worked out at 76%.
Under `Cc1cc2cc3c(cc2nc1SCC(=O)Nc1ccccc1C(F)(F)F)OCO3` stands -12.8%.
Under `COc1cc(C2NC(=O)c3ccccc3N2)cc2c1OCO2` (centres undefined) stands -31.5%; under `COc1cccc(N2CCN(C(=O)c3cc(C4CC4)nc4ccccc34)CC2)c1`, -85.1%.
On to `O=C(Nc1ccc(N2CCCC2)cc1)C1COc2ccc(Cl)cc2C1` (centres undefined), for which the “tubulin polymerization end-point dOD” value came to 19.2%.
The figure for `COc1cccc(/C=C(/Cl)c2nc3cc(OC)c(OC)cc3c(=O)[nH]2)c1` is 42.1%; for `COc1ccccc1N1CC[NH+](Cc2c(-c3ccccc3)nc3sccn23)CC1` it is -21.9%.
Consider `N#Cc1ccc(Cc2cnc(NC(=O)c3ccc4ncsc4c3)s2)cc1`, for which the “tubulin polymerization end-point dOD” value is -40.1%.
On to `CC(=O)c1c(C)cc(C)c(CSc2nnc(-c3ccc(F)cc3)n2C)c1C`, for which the “tubulin polymerization end-point dOD” value was -75.9%.
The figure for `CCc1ccc2nc(SCC(=O)Nc3ccccc3N3CCOCC3)c(C#N)cc2c1` is -7.7%; for `CS(=O)(=O)c1ccc(C(=O)Nc2ncc(Cc3cccc(Cl)c3Cl)s2)cc1` it is -8.57%.
In the case of `O=C1N/C(=N/N=C/c2ccccc2O)SC1Cc1cc(C(F)(F)F)ccc1Cl` (centres undefined), the “tubulin polymerization end-point dOD” value is -23%.
As to `CCc1ccccc1NC(=O)CSc1nc2cc3c(cc2cc1C#N)OCO3`, the “tubulin polymerization end-point dOD” value was 56.6%.
In the case of `O=c1[nH]c(/C=C/c2ccccc2)nc2sc3c(c12)CCCCC3`, the “tubulin polymerization end-point dOD” value came to 16.8%.
Turning to `N#Cc1ccsc1NC(=O)C1COc2ccccc2C1` (centres undefined), the “tubulin polymerization end-point dOD” value was -10.4%.
On to `Cc1cc2cc(CN(CC3CCCO3)C(=S)Nc3ccccc3)c(=O)[nH]c2cc1C` (centres undefined), for which the “tubulin polymerization end-point dOD” value is -20.3%.
As for `COC(=O)Nc1nc2cc(Sc3ccccc3)ccc2[nH]1` [Fenbendazole], the “tubulin polymerization end-point dOD” value is -27.1%.
On to `Cc1ccc(-c2csc3ncn(CC4CCCCO4)c(=O)c23)cc1` (centres undefined), for which the “tubulin polymerization end-point dOD” value was -190%.
`CCc1ccc2nc(SCC(=O)Nc3ccccc3C)c(C)cc2c1`: the “tubulin polymerization end-point dOD” value was -20.5%.
For the compound `CN(C)c1ncc(C(=O)Nc2ccc(Oc3ccc4c(c3)OCO4)cc2)cn1`, the “tubulin polymerization end-point dOD” value was 8.04%.
With `O=C(Nc1nc2ccccc2[nH]1)c1cccc2ccccc12`, the “tubulin polymerization end-point dOD” value is -76.4%.
Under `Cn1c(C(=O)Nc2ccc(-c3nccs3)cc2)cc(Br)c1Br` stands 15.5%; under `O=C(Nc1ncc(Cc2ccc(Cl)cc2Cl)s1)c1cnccn1`, 6.51%.
